Source: PubChem BioAssay (National Center for Advancing Translational Sciences (NCATS))
Only some compounds are listed: those with a hit (about 0.36% of all), similar ones and a draw of the others.
MLL CXXC-DNA inh: blocks binding of human MLL CXXC domain to DNA. Q03164. Potency, µM (highest dose often 115 µM), hits mostly inhibitors. actives 0.037% (n = 290,000). MLL-CXXC / FITC-HOXA9 DNA fluorescence polarization; active = well fitted inhibition curve with a large enough effect in the polarisation, with a control signal flat, not every such curve was filed as active; inconclusive = small, poorly fitted or top-dose-only effect, or effect the other way, or a change in a side signal; inactive = no such curve, though single readings can be large or run the other way; the % refers to the polarisation
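Purified MLL-CXXC (added from a 7 uM solution) was preincubated 5 min at ambient with pinned compounds in 50 mM Tris-HCl pH 7.5, 50 mM NaCl, 1 mM DTT, 0.05% BSA. Fluorescein-labeled HOX-A9 DNA (50 nM solution) followed, 30 min, then polarization read.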
TR SRC2 fluor cs: Texas Red fluorescence interference in TRb-SRC2 counter-screen | actives 0.29% (n = 280,000) | AID 1479 | Potency, µM (doses to about 106 µM) | TRb/SRC2 Texas Red total fluorescence interference; active = well fitted curve in either direction with a large enough effect; inconclusive = small, poorly fitted or top-dose-only effect
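Flags fluorescent or light-absorbing compounds by total fluorescence, S + 2P, at 555 nm excitation and 632 nm emission. Mixture: 20 nM Texas Red SRC2 peptide, 0.6 uM human TRb LBD, 1 uM T3, 5% DMSO; compound exposure 5 h at ambient temperature.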
Menin MLL FP TR: menin-MLL binding inhibition, Texas Red mutant peptide; O00255; Menin + Texas Red MLL mutant peptide, fluorescence polarization; Potency, µM (doses to about 61.6 µM), usual class: inhibitors; actives 0.23% (n = 270,000); active = well fitted inhibition curve with a large enough effect in the polarisation, with a control signal flat, not every such curve was filed as active; inconclusive = small, poorly fitted or top-dose-only effect, or effect the other way, or a change in a side signal; inactive = no such curve, though single readings can be large or run the other way; the % refers to the polarisation
TRb SRC2 PPI: disrupts binding of human TR beta to SRC2 | P10828 | TRbeta-SRC2 peptide binding, fluorescence polarization; receptor liganded with 1 µM T3 | Potency, µM (titrated, usually from 106 µM), most hits filed as inhibitors | actives 0.065% (n = 280,000); active = well fitted inhibition curve with a large enough effect; inconclusive = small, poorly fitted or top-dose-only effect, or effect the other way; note: nearly all actives have a fitted effect of over 50% in size
Target sequence (P10828 whole entry, looked up): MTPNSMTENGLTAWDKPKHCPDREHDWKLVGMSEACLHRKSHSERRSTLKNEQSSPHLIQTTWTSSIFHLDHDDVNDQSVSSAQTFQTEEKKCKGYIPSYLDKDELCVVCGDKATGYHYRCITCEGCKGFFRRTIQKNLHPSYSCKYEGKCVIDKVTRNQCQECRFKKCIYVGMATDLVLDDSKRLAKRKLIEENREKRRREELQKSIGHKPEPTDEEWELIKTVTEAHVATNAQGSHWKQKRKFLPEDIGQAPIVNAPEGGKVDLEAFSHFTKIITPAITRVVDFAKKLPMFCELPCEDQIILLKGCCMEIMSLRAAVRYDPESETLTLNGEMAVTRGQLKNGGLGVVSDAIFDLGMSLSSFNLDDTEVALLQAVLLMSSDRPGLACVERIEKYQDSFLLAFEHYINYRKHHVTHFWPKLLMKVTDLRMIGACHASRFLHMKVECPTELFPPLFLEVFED
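TRb LBD 0.6 uM + Texas Red SRC2 peptide 20 nM, 1 uM T3, Tris buffer w/ 5% DMSO; compound pinned, 5 h RT; FP read ex 555/em 632; normalized to unbound and bound controls.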
Menin-MLL FL inh: inhibitors of human menin-MLL interaction, wild-type MLL peptide | Fluorescence polarization, fluorescein-MLL peptide displacement from menin | 290,000 tested, under 10 active | AID 1766 | FP activity change, % at 61.4 µM; active = well fitted curve in the direction sought with a large enough effect in the polarisation, not every such curve was filed as active; inconclusive = small, poorly fitted or top-dose-only effect, or effect the other way, or a change in a side signal; inactive = no such curve, though single readings can be large or run the other way; the % refers to the polarisation
Hits are given with their value; - = inactive; ? = inconclusive; . = no result given; ! = a repeat was not active; [ ] = another dose, or the depositor's remark.

SMILES	MLL CXXC-DNA inh	TR SRC2 fluor cs	Menin MLL FP TR	TRb SRC2 PPI	Menin-MLL FL inh
Cc1ccc(NC(=O)Cc2coc3ccc(C(C)C)cc23)c(C)c1	.	-	.	-	.
Cc1ccc(C)c(CN2C(=O)c3ccccc3S(=O)(=O)c3ccc(C(=O)N4CCCC4)cc32)c1	.	-	.	-	.
Cc1ccccc1-c1ccnc2c(-c3ccc(F)cc3)c(C)nn12	.	11.2µM[quencher]	.	-	.
O=C(NC(=S)Nc1nc(-c2cccc3ccccc23)cs1)c1cc2ccccc2o1	-	-	25µM	-	-
COc1ccc(-c2cc(=O)c3cc(F)ccc3[nH]2)cc1	-	-	?	-	?
COC(=O)[C@@]1(Cc2ccccc2)[C@H]2c3cc(C(=O)N(C)C)n(CCF)c3C[C@H]2CN1C(=O)c1ccccc1	.	-	-	-	-
CCCn1cc(S(=O)(=O)c2cccc(Cl)c2)c(=O)c2cc(F)c(N3CCN(CC)CC3)cc21	.	112µM[quencher]	.	-	.
O=C1C2C3c4ccccc4C(c4ccccc43)[C@@H]2C(=O)N1c1nc(-c2ccccc2)cs1 (some centres not stated)	-	-	?	-	-
C[C@H]1COC(=O)[C@H]2CCCN2C(=O)[C@@H](C)COC(=O)[C@H]2CCCN2C1=O	.	-[11.2 µM]	-[11.7 µM]	-[11.2 µM]	-[11.7 µM]
O=C(Nc1nc(-c2ccc(S(=O)(=O)N3CCCCCC3)cc2)cs1)c1cccs1	-	-	22µM	-	-
CCOc1cc(CNS(=O)(=O)c2ccc3c(c2)CC(=O)N3C)cc(OCC)c1OCC	-	17.8µM[quencher]	-	-	-
Nc1ccc(-n2nnnc2CN2CCOCC2)cc1	-	-	-	-	-
CCn1cc(S(=O)(=O)c2ccccc2)c(=O)c2cc(F)c(N3CCCC3)cc21	.	-	.	-	.
CC(C)OP(=O)(c1ccc(N(C)C)cc1)C(O)c1ccc(N(C)C)cc1 (configuration not stated)	-	.	10µM	.	-
Cc1ccc(N/C=C(\C2OC(=O)c3ccccc32)[N+](=O)[O-])c(C)c1 (configuration not stated)	-	-	-	-	-
Oc1ccc2ccccc2c1-c1sc(Nc2ccccc2)n[n+]1-c1ccc(F)cc1	?	.	16µM	.	?
CCOC(=O)C1=C(c2ccccc2)N=c2s/c(=C\c3ccc(O)cc3)c(=O)n2C1c1cccs1 (configuration not stated)	?	-	35µM	-	?
CCNc1nc(NC(C)CC)nc(OC)n1 (configuration not stated)	.	-	.	-	.
CCCCCCCCCCCCCCN	.	-	.	-	.
Clc1ccccc1Nc1ncnc2c1nc1n2CCCCC1	.	-	.	-	.
C[Si](C)(Cl)[Si](C)(C)Cl	.	-	.	-	.
CCCCCCCC[Si](Cl)(Cl)Cl	.	-	.	-	.
CCn1cc(S(=O)(=O)c2ccccc2)c(=O)c2cc(F)c(N3CCN(c4ccccc4)CC3)cc21	.	56µM[quencher]	.	?	.
Cc1ccc2nc(-c3cccc(NS(C)(=O)=O)c3)cc(-c3ccccc3)c2c1	-	0.1µM[quencher]	-	-	-
COC(=O)c1ccc(Nc2ncnc3c2nc2n3CCCC2)cc1	.	18µM[quencher]	.	-	.
SMILES	MLL CXXC-DNA inh	TR SRC2 fluor cs	Menin MLL FP TR	TRb SRC2 PPI	Menin-MLL FL inh
Nc1c(N=Nc2ccc(S(=O)(=O)CCOS(=O)(=O)O)cc2)c(S(=O)(=O)O)cc2cc(S(=O)(=O)O)c(N=Nc3ccc(S(=O)(=O)CCOS(=O)(=O)O)cc3)c(O)c12	.	45µM[quencher]	.	-	.
CCOC(=O)/C(C#N)=C/C=C1\C=Cc2ccccc2N1CC	-	-	25µM	-	?
Fc1ccc(Nc2ncnc3c2nc2n3CCCC2)cc1	.	-	.	-	.
O=C(Nc1ccc(Cl)c(Cl)c1)Nc1nnc(CC2=CCCCC2)s1	-	-	25µM	-	-
CCCCC1OC23CCCCC2C(C#N)(C(=N)O3)C1(C#N)C#N (configuration not stated)	-	-	-	-	?
Cc1ccccc1NC(=O)c1ccc(Cl)c(S(=O)(=O)N2CCCCCC2)c1	.	0.79µM[quencher]	.	?	.
Cc1ccccc1NC(=O)c1sc2nc(-c3cc4ccccc4oc3=O)[nH]c(=O)c2c1C	.	-	.	-	.
Cc1c(C(=O)Nc2ccccc2)sc2nc(-c3cc4ccccc4oc3=O)[nH]c(=O)c12	.	282µM[quencher]	.	-	.
CC(C)Cn1nc(NC(=O)c2cccc(Cl)c2)c2cc3ccccc3nc21	.	1413µM[quencher]	.	-	.
Oc1ccc2ccccc2c1/C=N/c1nccs1	?	?	-	35µM	-
COc1ccc(Br)cc1CNc1ccc(N2CCOCC2)cc1	-	.	14µM	.	-
O=C(Nc1ccc2nc(-c3ccco3)c(-c3ccco3)nc2c1)N1CCCCCC1	?	22µM[quencher]	?	-	?
CC(=O)/C(=C\c1ccccc1)CC(=O)O	.	-	-	-	-
CCOC(=O)C1=C(C)N=c2s/c(=C\c3ccc(OCC(=O)O)cc3)c(=O)n2C1c1ccccc1 (configuration not stated)	-	.	?	.	-
CN(C)c1ccc(NC(=O)CC(NCc2cccnc2)C(=O)O)cc1 (configuration not stated)	.	-	.	-	.
CCc1nnc(NC(=O)Nc2ccc(Cl)cc2)s1	-	-	-	-	-
